Reference: PubChem BioAssay (Tox21)
Inconclusive results are not listed. The source made the active and inactive calls. Calls follow the shape of the full dose curve.

Tests used:
[1] = target: Acetylcholinesterase (Homo sapiens) (UniProt P22303); assay: Acetylcholinesterase (AChE) small molecule antagonists: colormetric cell-based qHTS assay (AID 1347395); also: nearly all actives have a fitted effect of over 30% in size
Summary of the method: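 SH-SY5Y cells attached overnight, exposed to compound 30 min at 37 C, then given DTNB/acetylthiocholine; after 90 min at 37 C, colorimetric thiocholine read gives cellular AChE activity.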

[2] = target: Acetylcholinesterase (Homo sapiens) (UniProt P22303); assay: Acetylcholinesterase (AChE) small molecule antagonists: enzyme-based qHTS assay (AID 1347397); conditions: Potency: AChE enzyme activity inhibition; outcome: AChE enzyme activity inhibition; also: nearly all actives have a fitted effect of over 55% in size
Summary of the method: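 Human recombinant acetylcholinesterase; substrate acetylthiocholine; thiocholine quantified with DTNB (colorimetric). Compound preincubation 30 min RT; reaction 10 min RT.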

[3] = target: Acetylcholinesterase (Homo sapiens) (UniProt P22303); assay: Acetylcholinesterase (AChE) small molecule antagonists: fluorescence cell-based qHTS assay (AID 1347398); conditions: Potency: AChE activity; outcome: AChE activity; also: nearly all actives have a fitted effect of over 50% in size
Summary of the method: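 Thiocholine generated from acetylthiocholine by SH-SY5Y cell AChE is detected with Thiolite Green (Ex/Em 490/520 nm) after 40 min at room temperature, following 30 min compound pretreatment at 37 C.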

[4] = target: Acetylcholinesterase (Homo sapiens) (UniProt P22303); assay: Acetylcholinesterase (AChE) small molecule antagonists: enzyme-based qHTS assay with human liver microsomes (AID 1347399); conditions: Potency: qHTS inhibition; outcome: qHTS inhibition; also: nearly all actives have a fitted effect of over 60% in size
Summary of the method: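 Recombinant human AChE (50 mU/mL in the enzyme mix) and human liver microsomes (0.25 mg/mL final) were preincubated with compound and NADPH (0.25 mg/mL final) for 30 min at 37 C. Acetylthiocholine/DTNB was then added; thiocholine was read colorimetrically after 10 min at room temperature.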
% is scaled to controls: 0 for no effect and ±100 for the full control effect; potency is read from the fitted curve at half-maximal effect.

Sequence of Acetylcholinesterase (Homo sapiens) (P22303 whole entry, looked up): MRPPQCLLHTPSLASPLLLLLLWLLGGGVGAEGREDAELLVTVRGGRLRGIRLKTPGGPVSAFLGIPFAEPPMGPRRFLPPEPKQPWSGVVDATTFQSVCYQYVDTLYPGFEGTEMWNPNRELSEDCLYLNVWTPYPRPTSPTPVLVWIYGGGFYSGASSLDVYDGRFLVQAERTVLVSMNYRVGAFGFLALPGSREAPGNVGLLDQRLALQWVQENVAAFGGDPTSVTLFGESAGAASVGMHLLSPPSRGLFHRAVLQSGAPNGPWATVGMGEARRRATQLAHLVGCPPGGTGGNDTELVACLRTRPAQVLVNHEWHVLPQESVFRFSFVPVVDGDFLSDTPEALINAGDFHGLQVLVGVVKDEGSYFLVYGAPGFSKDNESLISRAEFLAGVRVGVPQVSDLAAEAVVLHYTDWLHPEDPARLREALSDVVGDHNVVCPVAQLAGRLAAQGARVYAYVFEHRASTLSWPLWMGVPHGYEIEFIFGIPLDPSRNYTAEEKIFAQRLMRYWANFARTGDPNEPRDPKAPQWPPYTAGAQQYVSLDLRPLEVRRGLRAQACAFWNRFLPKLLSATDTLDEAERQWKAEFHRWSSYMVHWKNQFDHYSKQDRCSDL

CCN(CC)CCOc1ccc2c(c1)C(=O)c1cc(OCCN(CC)CC)ccc1-2
active: Potency [1] 776 nM | Potency [2] 1550 nM | Potency [3] 550 nM | Potency [4] 5490 nM

COc1ccc2[nH]c(S(=O)Cc3ncc(C)c(OC)c3C)nc2n1 (stereo not drawn)
inactive: Potency [1] | Potency [2] | Potency [3] | Potency [4]

CC[N+](C)(CC)CCOC(=O)C(O)(c1ccccc1)C1CCCCC1 (stereo not drawn)
inactive: Potency [1] | Potency [2] | Potency [3] | Potency [4]

Cc1ccc(C(C)NC(=O)[C@@H](NC(=O)OC(C)C)C(C)C)cc1 (stereo partly drawn)
inactive: Potency [1] | Potency [2] | Potency [3] | Potency [4]

ON=C1CCCC1
inactive: Potency [1] | Potency [2] | Potency [3] | Potency [4]

Cc1cccc(C)c1NC(=O)C(C)N (stereo not drawn)
inactive: Potency [1] | Potency [2] | Potency [3] | Potency [4]

CCN(CC)c1ccc(C(=C2C=CC(=[N+](CC)CC)C=C2)c2cc(S(=O)(=O)O)ccc2S(=O)(=O)[O-])cc1
inactive: Potency [1] | Potency [2] | Potency [3] | Potency [4]

CC(C)C(=O)O
inactive: Potency [1] | Potency [2] | Potency [3] | Potency [4]

CCC/C=C/CO
inactive: Potency [1] | Potency [2] | Potency [3] | Potency [4]

O=C(O)c1ccc(CO)o1
inactive: Potency [1] | Potency [2] | Potency [3] | Potency [4]

CCCCCCCCCCCBr
inactive: Potency [1] | Potency [2] | Potency [3] | Potency [4]

CCOCN(C(=O)CS(=O)(=O)O)c1c(C)cccc1CC
inactive: Potency [1] | Potency [2] | Potency [3] | Potency [4]

CCc1ccc(C)nc1
inactive: Potency [1] | Potency [2] | Potency [3] | Potency [4]

CCCCCCOC(=O)CCCCC(=O)OCCCCCC
inactive: Potency [1] | Potency [2] | Potency [3] | Potency [4]

Cc1cccc(CN2CCN(C(c3ccccc3)c3ccc(Cl)cc3)CC2)c1 (stereo not drawn)
inactive: Potency [1] | Potency [2] | Potency [3] | Potency [4]

C=CCOc1ccccc1OCC(O)CNC(C)C (stereo not drawn)
inactive: outcome [1] | outcome [2] | outcome [3] | outcome [4]

C1C2OC2C2C1C1CC2C2OC12 (stereo not drawn)
inactive: Potency [1] | Potency [2] | Potency [3] | Potency [4]

O=C(c1ccccc1)C1CCCCC1
inactive: Potency [1] | Potency [2] | Potency [3] | Potency [4]

Cc1ccc(S)cc1
inactive: Potency [1] | Potency [2] | Potency [3] | Potency [4]

CCSCC
inactive: Potency [1] | Potency [2] | Potency [3] | Potency [4]

CC(=O)c1cc(C)oc1C
inactive: Potency [1] | Potency [2] | Potency [3] | Potency [4]

c1ccc2c(c1)ccc1c3ccccc3ccc21
inactive: Potency [1] | Potency [2] | Potency [3] | Potency [4]

CC(C)(C)c1ccc(OC(=O)c2ccccc2O)cc1
inactive: Potency [1] | Potency [2] | Potency [3] | Potency [4]

C=C1CCC2CC1C2(C)C (stereo not drawn)
inactive: Potency [1] | Potency [2] | Potency [3] | Potency [4]

COc1ccnc(CS(=O)c2nc3ccc(OC(F)F)cc3[nH]2)c1OC (stereo not drawn)
inactive: Potency [1] | Potency [2] | Potency [3] | Potency [4]

C=C(C)C(=O)OCCCCCCCCCCOC(=O)C(=C)C
inactive: Potency [1] | Potency [2] | Potency [3] | Potency [4]

CC(C)C(=O)OCC(C)(C)C(O)C(C)C (stereo not drawn)
inactive: Potency [1] | Potency [2] | Potency [3] | Potency [4]

Cc1cnc(C)c(C)n1
inactive: Potency [1] | Potency [2] | Potency [3] | Potency [4]

C=CCCCCCCCCCCCCCC
inactive: activity, negative = inhibition [1] 0.819% [at 23.6 µM] | activity change, negative = inhibition [2] 0.291% [at 23.6 µM] | activity change, negative = inhibition [3] 5.43% [at 23.8 µM] | activity change, negative = inhibition [4] -1.13% [at 23.6 µM]

CCCCCCCCCCc1ccccc1
inactive: Potency [1] | Potency [2] | Potency [3] | Potency [4]

C=CCOc1c(Br)cc(Br)cc1Br
inactive: Potency [1] | Potency [2] | Potency [3] | Potency [4]

O=C1CCCCO1
inactive: Potency [1] | Potency [2] | Potency [3] | Potency [4]

Cc1cncc(C)c1
inactive: Potency [1] | Potency [2] | Potency [3] | Potency [4]

O=C1Nc2ccc(Cl)cc2[C@@](C#CC2CC2)(C(F)(F)F)O1
inactive: Potency [1] | Potency [2] | Potency [3] | Potency [4]

CC(=O)OC(C)C[N+](C)(C)C (stereo not drawn)
inactive: Potency [1] | Potency [2] | Potency [3] | Potency [4]

CC(=O)OCC(=O)[C@@]1(O)[C@H](OC(C)=O)C[C@H]2[C@@H]3CCC4=CC(=O)C=C[C@]4(C)[C@@]3(F)[C@@H](O)C[C@@]21C
inactive: Potency [1] | Potency [2] | Potency [3] | Potency [4]

CC(=O)OCC(=O)Nc1cc(C#N)cc(NC(=O)COC(C)=O)c1Cl
inactive: Potency [1] | Potency [2] | Potency [3] | Potency [4]
